The campaign covered roughly 200,000 compounds. About 3,000 (1.5%) were called active. For the sample, actives were picked, then their nearest neighbours and some compounds at random. A number with no mark means an inactive call.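 The calls were made as follows: active = inhibition above about 50% when tested at 10 µM (limit read from the data); inactive = the rest.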
What follows are compounds tested against Luciferin 4-monooxygenase (Photinus pyralis) (UniProt P08659) (assay: inhibition of purified FLuc reporter enzyme – biochemical, luminescence, ATPLite, artefact control for luciferase-based inhibitor screens, primary screen (AID 1006)). Details: ATPLite firefly luciferase biochemical luminescence, 10 min; at 10 µM; hits give high values.
Chain of Luciferin 4-monooxygenase (Photinus pyralis) (P08659 whole entry, looked up): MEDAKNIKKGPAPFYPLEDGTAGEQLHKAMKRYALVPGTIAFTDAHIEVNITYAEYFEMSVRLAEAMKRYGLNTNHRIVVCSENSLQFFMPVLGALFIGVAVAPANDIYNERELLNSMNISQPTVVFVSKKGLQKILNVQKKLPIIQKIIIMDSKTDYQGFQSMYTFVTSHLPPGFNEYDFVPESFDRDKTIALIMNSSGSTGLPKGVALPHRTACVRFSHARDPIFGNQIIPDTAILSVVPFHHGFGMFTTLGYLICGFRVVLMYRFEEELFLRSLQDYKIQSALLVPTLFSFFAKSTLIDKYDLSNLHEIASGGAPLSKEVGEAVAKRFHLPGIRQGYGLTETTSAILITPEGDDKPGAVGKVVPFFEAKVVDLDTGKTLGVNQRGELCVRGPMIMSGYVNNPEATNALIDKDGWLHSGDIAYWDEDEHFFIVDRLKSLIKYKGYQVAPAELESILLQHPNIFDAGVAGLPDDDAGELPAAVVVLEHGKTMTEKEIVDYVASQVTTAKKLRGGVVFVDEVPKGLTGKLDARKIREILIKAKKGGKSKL

SMILES | inhibition
O=C(C1=C[C@H](C2CC2)C[C@H](OCc2ccc(CO)cc2)O1)N1CCN(Cc2ccccc2)CC1 | -13.1%
CCN(CC)c1ccc([N+](=O)[O-])cc1C(=O)O | -4.3%
CC(C)(C)c1nnc(N/N=C/c2ccc(O)cc2)n(N)c1=O | 17.8%
CC(C)n1c(-c2ccncc2)n[nH]c1=S | -5.7%
CCOC(=O)N1CCN(CC(=O)Nc2ccc(F)cc2)CC1 | -7.1%
CC(C)C(=O)OCC(=O)Nc1ccc2c(c1)CCC2 | 8.9%
Cc1ccccc1N1C(=O)C(Oc2ccc(Cl)cc2)C1CNCC1CCCO1 (centres undefined) | -3.1%
CCOc1ccc2nc(N3CCCN(C(=O)Nc4ccccc4C)CC3)c(C#N)cc2c1 | -2%
CC(C)(C)c1csc(NC2=NS(=O)(=O)c3ccccc32)n1 | 77.2% (active)
Brc1ccc(-c2csc(N/N=C/c3ccc4c(c3)OCO4)n2)cc1 | -0.1%
Cc1cccc(/C(N)=N/OC(=O)c2ccccc2Cl)c1 | 89.7% (active)
CN(C)/C=C(/C(=O)c1ccccc1Cl)S(C)(=O)=O | -6%
Cc1cccc2cc3c(N)c(C(=O)N4CCCc5ccccc54)sc3nc12 | -1.8%
CN(CCN1CCOCC1)Cc1nc(-c2ccc3c(c2)OCO3)no1 | -5.1%
O=c1c2ccccc2nc(N/N=C/c2ccccc2)n1O | 90.5% (active)
COc1ccc(C(=O)COC(=O)c2ccc3ccccc3n2)cc1 | 19.4%
O=C1NC(c2ccccc2)CCC1(Cl)Cl (centres undefined) | -1.3%
COCCn1c(C)cc(C2=NNC(=Nc3ccc(F)cc3)SC2)c1C | 17.9%
COc1ccc(C2COC(=O)C2=N)c(NC(=O)c2ccccc2)c1 (centres undefined) | -6.7%
COc1ccc(C(=O)Nc2ccccc2C(=O)N/N=C/c2ccc(O)c(OC)c2)cc1 | 98.3% (active)
N=c1oc2ccccc2cc1C(=O)N/N=C/c1ccccc1 | 56.7% (active)
CCS(=O)(=O)C1=NSC2=NC(=O)/C(=C\c3cc(C)n(-c4cccc(OC)c4)c3C)C(=N)N21 | 12.2%
O=C(Nn1cnnc1)c1ccc([N+](=O)[O-])cc1 | -5.5%
CS(=O)(=O)Nc1cccc(-c2cn3ccccc3n2)c1 | 16.8%
Cc1ccc2nc(COc3ccc(N(C)S(=O)(=O)c4ccccc4)cc3)cc(=O)n2c1 | -4.2%

SMILES | inhibition
Cc1noc(C)c1/C=N/Nc1ccc2ccccc2n1 | 13.4%
Cc1cc(F)ccc1S(=O)(=O)N1CCCOC1CNC(=O)C(=O)NCCC1=CCCCC1 (centres undefined) | -3.9%
O=C(NNC(=S)NC1CCCCC1)c1ccccc1Cl | -0.5%
S=C(c1ccc(-c2ccccc2)o1)N1CCCCC1 | 83.4% (active)
CNC(=O)NC(=O)C(OC(=O)c1cccc(S(=O)(=O)N2CCCCC2)c1)c1ccccc1 (centres undefined) | -3.2%
Cc1cccc(-c2noc(-c3ccc(F)cc3)n2)c1 | 59.9% (active)
Cc1ccc2[nH]c(C(=O)O)c(NC(=O)c3ccccc3[N+](=O)[O-])c2c1 | -4.8%
COc1cccc(OCC(=O)Nc2ccccc2C(N)=O)c1 | 59.2% (active)
Cc1onc(C(=O)NCc2ccc(F)cc2)c1[N+](=O)[O-] | 8%
O=C(NCC1CCCO1)C1CCN(C2CCN(C(=O)C3CCCCC3)CC2)CC1 (centres undefined) | -6.8%
CCCC(=O)Nc1cccc(-c2cn3ccsc3n2)c1 | 40%
CC(=O)c1cc(-c2ccccc2)n(CCC(=O)NC2CCCCCC2)c1C | -5.1%
Cc1ccc2c(c1)C(c1ccccc1)N(C(=O)c1ccc(S(=O)(=O)N3CCOCC3)cc1)CC(=O)N2 (centres undefined) | -5.3%
C=CCN(c1ccc(C(=O)Nc2cc(C)cc(C)c2)cc1)S(C)(=O)=O | -2.7%
O=C(Nc1cccnc1)c1noc2c1CCCCC2 | 57.5% (active)
CC(Oc1ccc(Br)cc1Br)C(=O)NC1CCCC1 (centres undefined) | -6.3%
CN(C)C=NC(=O)c1cccn1-c1ncc(C(F)(F)F)cc1Cl | -1.5%
CC(C)CNC(=O)C(=O)Nc1ccc(N(C)C)cc1 | 5.5%
Cc1ccccc1N/N=C/c1ccc(N2CCOCC2)cc1 | -3.5%
COc1ccccc1C(=O)Nn1c(-c2cccs2)nc2ccccc2c1=O | -0.5%
CC/C(Cc1ccccc1)=N/NC(=O)CCn1nnc2ccccc21 | -3.6%
O=C(COC(=O)C1CCCCC1)Nc1ccc([N+](=O)[O-])cc1 | 2.8%
CCN(CC)CCNC(=O)c1ccc(NC(=O)c2c(F)cccc2Cl)cc1 | -2%
CN1CCCC(OC(=O)COc2ccc(Br)cc2)C1 (centres undefined) | -7.7%
O=C(O)CCCCOn1ccnc1 | 0.6%

SMILES | inhibition
Cc1noc(C)c1S(=O)(=O)N(C)Cc1ccccc1 | -6.5%
Cc1ccc(-c2nc(-c3cccnc3)sc2CC(=O)Nc2ccc(C)c(Cl)c2)cc1 | -1.9%
Cc1ccc(S(=O)(=O)Nc2nc(N)n(-c3ccccc3)n2)cc1 | -5.1%
CCOC(=O)c1sc(NC(=O)CSc2n[nH]c(CC)n2)nc1C | -4.3%
Cn1cc(CN2CCCCC2c2ccccn2)c(-c2ccc3c(c2)OCCO3)n1 (centres undefined) | -5%
CC(=O)Nc1ccc(-c2csc(NC(=O)Nc3ccccc3)n2)cc1 | -0.4%
COCc1nnc(NC(=O)c2ccc3c(c2)OCO3)s1 | 58.9% (active)
COc1ccc(-c2cn3cccnc3n2)cc1 | 59.3% (active)
COc1ccc2nc(N3CCCC(O)C3)c(C#N)cc2c1 (centres undefined) | 54.6% (active)
Cc1cc(C(=O)Cn2cnc3cc([N+](=O)[O-])ccc3c2=O)c(C)n1CC1CCCO1 (centres undefined) | 1.6%
CC(C)c1cc(NCc2ccccn2)n2c(nc3ccccc32)c1C#N | -5.4%
CN1CCN(C(=O)CCc2nc(-c3ccc(Cl)cc3)no2)CC1 | -4.7%
CCOC(=O)C1=C(CC)Nc2ccccc2N=C1N | -6.8%
CCCCOc1ccc(-c2nnc(-c3ccco3)o2)cc1 | 25.4%
CCNc1nc(-c2cc3ccccc3o2)cs1 | 64.9% (active)
Cc1cc(C(=O)N/N=C/c2ccc(N3CCOCC3)cc2)c(C)o1 | 50.7% (active)
CCCOC(=O)Nc1ccccc1C(N)=O | -2.5%
COc1cc(SC)ccc1C(=O)NCCOc1ccccc1Cl | -0.8%
O=C1c2cccnc2C(=O)N1Cc1cccs1 | -1.3%
O=C(Nc1ccn(Cc2ccccc2)n1)c1cccc(F)c1 | 64.2% (active)
Cc1ccc(N(CC(=O)Nc2cccc(N(C)S(C)(=O)=O)c2)S(C)(=O)=O)cc1 | 1.1%
Cc1ccc2nc(-c3cccc(Br)c3)cc(C(=O)Nn3cnnc3)c2c1 | 78.1% (active)
COc1ccccc1-c1noc(CSc2nc(C)cc(=O)[nH]2)n1 | -0.3%
O=C(N/N=C/c1ccc(OCC2COCCO2)cc1)c1ccc(Br)cc1 (centres undefined) | 2.2%
CCCN(CC1COc2ccccc2O1)C(=S)Nc1ccc(C)cc1 (centres undefined) | -6.7%

SMILES | inhibition
OCCNc1nc2ccccc2[nH]1 | -5.9%
CCn1c(/C=C/c2ccc([N+](=O)[O-])o2)nc2ccccc2c1=O | -6.1%
Cc1cc(C)n2nc(C(=O)N(C)C(c3ccccc3)c3ccccc3)nc2n1 | -7%
O=[N+]([O-])c1ccc2oc(-c3cccc(O)c3)nc2c1 | 53.2% (active)
CCOC(=O)c1sc(-c2cccc([N+](=O)[O-])c2)cc1N | -3.5%
Cn1c(=O)n(Cc2ccco2)c(=N)c2c3c(sc21)CCCC3 | -0.5%
Cc1cccc(C(=O)N2CCCN(C(=O)c3cccc(C)c3)CC2)c1 | -3%
CN(C)c1ccc(C(CNC(=O)c2ccc(F)cc2)c2c[nH]c3ccccc23)cc1 (centres undefined) | -0.6%
CSCC[C@H](NC(=O)OC(C)(C)C)C(=O)N/N=C/c1cc2ccc(C)cc2nc1Cl | -6.9%
CCc1cc2c(=O)c(-c3ccc(F)cc3)c(C(F)(F)F)oc2cc1OCC(=O)O | -5.2%
O=C(NCCc1ccccc1)c1ccc(OCCOc2ccccc2)cc1 | -1.1%
Cc1c(NC(=O)CCC2CCCCC2)cc(C(=O)N2CCOCC2)cc1[N+](=O)[O-] | -6.5%
O=C(CSc1nncs1)NC1CCCc2ccccc21 (centres undefined) | -8.5%
COc1ccc2oc(-c3cccc(NC(=O)CSc4ccc(Cl)cc4)c3)nc2c1 | 3%
COc1ccccc1NC(=O)COC(=O)Cc1ccc(S(=O)(=O)N2CCCCC2)s1 | -8.3%
Cc1ccc(-c2noc(CCC(N)=O)n2)cc1 | 0.2%
Nc1ccc(-c2nnc(-c3ccc(-c4ccccc4)cc3)o2)cc1 | 3.7%
CC(=O)Nc1ccc(S(=O)(=O)NC2(C(F)(F)F)C(=O)NC(C)=C2C#N)cc1 (centres undefined) | -5.9%
CSc1nc2ccc(NC(=O)c3c(F)cccc3F)cc2s1 | 12.4%
O=C(Nc1ccn(Cc2ccccc2)n1)c1n[nH]c([N+](=O)[O-])c1Cl | 83% (active)
Cc1ccc(C(=O)Nc2ccc(C)c(S(=O)(=O)N(C)C)c2)s1 | 71.1% (active)
CCc1cccc(C)c1NC(=S)N(CCCN1CCN(C)CC1)Cc1cccs1 | -0.5%
CCC1C=C(c2ccccc2)C=CN=C1N(CC)CC (centres undefined) | -5%
O=C(Nc1ccccc1)Nc1nc2ccccc2s1 | 52.9% (active)

— PubChem BioAssay AID1006 (Sanford-Burnham Center for Chemical Genomics, 2008)
